# Assay results reported in PubChem BioAssay AID1745848 (National Center for Advancing Translational Sciences (NCATS), 2022).
# Among all 2,100 compounds or so, about 940 (45%) were called active. About 48% were inconclusive and are not listed. So high a share suggests a set chosen from earlier hits. The list shows a part of the results. Values without a mark were called inactive. Calls follow the shape of the dose curve; as a rule, active = well fitted inhibition curve with a large enough effect; inconclusive = small, poorly fitted or top-dose-only effect; inactive = no such curve, though single readings can be large or run the other way.
# Experiment: Confirmatory qHTS for Inhibitors of ATXN expression; also: nearly all actives have a fitted effect of over 65% in size;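 as to activity change, negative = inhibition: 0% = DMSO vehicle wells and -100% = medium-only wells without cells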
# Settings: ATXN2-luciferase reporter cells, luminescence, 24 h; series mostly up to 11.5 µM; activity change, negative = inhibition: at the top concentration
# Outline: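 Cells carrying ATXN2-luciferase reporter exposed 24 h at 37 C to compound. Viability then read by CellTiter-Fluor (25 uM GF-AFC, 30 min), followed by SteadyGlo luminescence; medium-only wells set 100% inhibition.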
# Potency is read from the fitted curve at half-maximal effect.
Compound,"activity change, negative = inhibition",Potency
CCOC(=O)N1CCN(c2ncnc3c2[nH]c2ccc(F)cc23)CC1,–,8.91 µM (active)
Cc1cnc(NC(=O)CCCc2nc3ccccc3s2)s1,–,1.41 µM (active)
CC[n+]1c(/C=C/c2c[nH]c3ccccc23)ccc2cc(C)ccc21,–,7.94 µM (active)
COc1ccccc1NS(=O)(=O)c1cccc(C(=O)N/N=C/c2ccc([N+](=O)[O-])o2)c1,–,11.2 µM (active)
CC(=O)N1CCCc2cc(S(=O)(=O)N3CCCC(C(=O)N4CCN(c5cc(C)ccc5C)CC4)C3)ccc21 (stereo unspecified),–,3.16 µM (active)
O=C(CCCN1C(=O)/C(=C/c2ccccc2Cl)SC1=S)Nc1ccccn1,–,11.2 µM (active)
COc1ccccc1N1CCN(Cc2cc(Br)c(O)c3ncccc23)CC1,–,3.55 µM (active)
Cc1ccc(NS(=O)(=O)c2ccc(C(=O)NNC(=O)c3ccccc3O)cc2)cc1,–,14.1 µM (active)
O=C(CNS(=O)(=O)c1ccc([N+](=O)[O-])cc1)N/N=C/c1ccc(O)cc1O,–,3.16 µM (active)
O=C(Nc1ccc[n+](CC(=O)c2cccc3ccccc23)c1)c1ccccc1,–,3.55 µM (active)
Cc1cc(C(=O)N/N=C/c2ccc([N+](=O)[O-])s2)n[nH]1,–,8.91 µM (active)
CC(C)(C)c1cc(C(=O)NN)n(Cc2ccc(Cl)cc2Cl)n1,–,15.8 µM (active)
COc1ccc(CC(=O)Nc2nc(-c3ccc(F)c(F)c3)cs2)cc1OC,–,4.47 µM (active)
CNc1ccccc1C(=O)OC(C)C(=O)Nc1ccc(Cl)cn1 (stereo unspecified),–,2 µM (active)
Cc1ccnc(NC(=O)C2CCN(S(=O)(=O)c3c(C)c(C)cc(C)c3C)CC2)c1,–,2.24 µM (active)
COc1ccc(C(NC(C)=O)c2cc(Cl)c3cccnc3c2O)cc1 (stereo unspecified),–,1.78 µM (active)
Cc1cc(C)c(C(O)c2ncc(-c3cccc4ccccc34)[nH]2)c(C)c1 (stereo unspecified),-15.3%,–
Cc1nnc(N/N=C/c2ccccn2)[nH]c1=O,–,1.41 µM (active)
COC1=C(c2ccccc2)C(=O)c2ccccc2C1=O,-16.5%,–
CCn1c2ccccc2c2cc(C3C(C#N)=C(N)Oc4n[nH]c(COC)c43)ccc21 (stereo unspecified),–,2.82 µM (active)
CCC(c1nnnn1C1CCCC1)N(Cc1cccs1)Cc1cc2cc(C)ccc2[nH]c1=O (stereo unspecified),–,28.2 µM (active)
Cc1ccc2nc(N(CCCN(C)C)C(=O)c3ccc(S(=O)(=O)N4CCCCCC4)cc3)sc2c1,–,3.16 µM (active)
CC1CCCCN1S(=O)(=O)c1ccc(C(=O)Nc2nnc(-c3ccccc3Cl)o2)cc1 (stereo unspecified),–,2.51 µM (active)

Compound,"activity change, negative = inhibition",Potency
O=C(Nc1nnc(-c2ccc(F)cc2)o1)c1cc(Cl)sc1Cl,–,15.8 µM (active)
O=C(NCc1ccco1)c1ccc(-c2cccc(Cl)c2)o1,40.1% [at 57.5 µM],–
O=S(=O)([N-]c1nc2ccccc2nc1-[n+]1ccc(Cc2ccccc2)cc1)c1ccc(Br)s1,–,8.91 µM (active)
Cc1cccc2sc(NNC(=O)c3ccc(S(=O)(=O)N4CCCC(C)C4)cc3)nc12 (stereo unspecified),–,7.94 µM (active)
O=C(NCc1ccccc1C(F)(F)F)c1cccc2c1C(=O)c1ccc(N3CCC(N4CCCCC4)CC3)cc1S2(=O)=O,–,3.16 µM (active)
COc1ccc(Cn2cc3c(-c4ccc(F)cc4)nnc-3c3cc(OC)c(OC)cc32)cc1,–,1.78 µM (active)
O=C(c1ccco1)N1CCN(c2ncnc3scc(-c4cccs4)c23)CC1,-20.8%,–
COc1cc2c3nnc(-c4ccc(F)cc4)c-3cn(Cc3ccc(F)cc3)c2cc1OC,–,2.82 µM (active)
OC(CNCCc1ccccc1)COc1ccc(OCC(O)CNCCc2ccccc2)cc1 (stereo unspecified),–,12.6 µM (active)
C/[N+]([O-])=C\c1cccc(OCCN2CCN(c3ncc(C(F)(F)F)cc3Cl)CC2)c1,-26.9%,–
CN(C)CCNCCCNc1c2ccccc2nc2cccc([N+](=O)[O-])c12,–,0.0891 µM (active)
Cc1ccc2nc(SCc3ccc([N+](=O)[O-])cc3)[nH]c2c1,-6.34%,–
Cn1ncc2c(Nc3cccc(Cl)c3)nc(Nc3cccc(Cl)c3)nc21,–,28.2 µM (active)
CC(C)(C)c1cc[n+](C2=C([O-])c3ccccc3C(=O)/C2=N\S(=O)(=O)c2cccs2)cc1,–,1.12 µM (active)
Cc1cc(NCc2ccccn2)n2nc(C)c(-c3ccc(Cl)cc3)c2n1,–,15.8 µM (active)
OC(c1ccc(Cl)cc1)c1ncc(-c2cccc(C(F)(F)F)c2)[nH]1 (stereo unspecified),-16.3%,–
Cc1cc(SCC(=O)N/N=C/c2ccc(O)cc2O)nc2ccccc12,–,11.2 µM (active)
O=C(Nc1nccs1)c1cccc(N2C(=O)c3cccc4c([N+](=O)[O-])ccc(c34)C2=O)c1,–,20 µM (active)
Cc1cccc(OCCn2cc(/C=N/NC(=O)c3ccncc3)c3ccccc32)c1,-13.1%,–
Cc1cc(C(=O)N/N=C/c2cc(Br)cc(Br)c2OC(=O)c2cccc(F)c2)n[nH]1,–,3.16 µM (active)
C=CCOc1ccc(CNc2ccc3[nH]c(=O)[nH]c3c2)cc1OC,-2% [at 57.5 µM],–
CCC(=O)NC(c1ccco1)c1cc(Br)c2cccnc2c1O (stereo unspecified),–,11.2 µM (active)
Nc1ncn([C@@H]2O[C@H](CO)[C@@H](O)[C@H]2O)c(=O)n1,–,3.98 µM (active)

Compound,"activity change, negative = inhibition",Potency
Cc1cc2nc(-c3nnnn3Cc3ccccc3)c(=O)[nH]c2cc1C,-0.827%,–
CN(Cc1cnc2nc(N)nc(N)c2n1)c1ccc(C(=O)N[C@@H](CCC(=O)O)C(=O)O)cc1,–,0.398 µM (active)
CN1C2CCC1/C(=C\c1ccccc1)C(=O)/C2=C\c1ccccc1,–,14.1 µM (active)
Cn1nnnc1Sc1ncnc2scc(Br)c12,–,28.2 µM (active)
O=C(NCc1cc(C(F)(F)F)ccc1Cl)c1cccc2c1C(=O)c1ccc(N3CCOCC3)cc1S2(=O)=O,–,3.98 µM (active)
O=C(Nc1nc(-c2ccccn2)cs1)c1ccco1,–,4.47 µM (active)
CN(C)c1cc[n+](CC(=O)c2ccc(-c3ccccc3)cc2)cc1,–,2.24 µM (active)
NC(Cc1ccc(Cl)cc1)c1csc(NC(=O)Nc2ccccc2-c2ccccc2)n1 (stereo unspecified),–,3.16 µM (active)
COc1cc(C)c(C(=O)CC(=O)c2c(C)cc(OC)cc2C)c(C)c1,-2.99%,–
Cc1c(C(=O)Nc2nonc2-c2ccc(F)cc2)oc2ccc(F)cc12,–,25.1 µM (active)
Cc1nnc(SC(C)C(=O)Nc2ccc(Cl)cn2)n1Cc1ccccc1 (stereo unspecified),-20.6% [at 57.5 µM],–
O=C(COC(=O)c1cc([N+](=O)[O-])ccc1N1CCOCC1)Nc1ccc(Cl)cn1,–,6.31 µM (active)
Cc1ccc2nc(-c3ccccn3)c(NC3CCCC3)n2c1,-29.6%,–
O=C(Nc1ccc(CN2CCCCC2)cc1)Nc1ccc(Br)cc1Cl,–,25.1 µM (active)
C=CCc1cccc(/C=N/NC(=O)CCC(=O)Nc2ccc(C)cc2)c1O,–,3.55 µM (active)
Cc1ccc2c(Cl)cc(Cl)c(O)c2n1,–,5.62 µM (active)
CC(C)c1ccc(S(=O)(=O)c2cc3cc(Br)ccc3oc2=O)cc1,–,25.1 µM (active)
Oc1ccc(C[C@@H]2CNCCN2CCc2cc(C(F)(F)F)cc(C(F)(F)F)c2)cc1,–,3.16 µM (active)
O=C(N/N=C/c1c(O)ccc2ccccc12)c1cccnc1,–,3.16 µM (active)
O=C(COc1ccccc1)NCC(=O)N/N=C/c1ccc(O)cc1O,–,15.8 µM (active)
CCCCOc1ccc(CSC(=N)N)cc1Cl,–,25.1 µM (active)
Oc1c(CN2CCN(c3ccccc3)CC2)cc(Br)c2cccnc12,–,1.26 µM (active)
COc1cc(C(=O)O/N=C(\N)Cc2ccc([N+](=O)[O-])cc2)cc(OC)c1OC,–,2.82 µM (active)

Compound,"activity change, negative = inhibition",Potency
CC(C)C1C(=O)N(Cc2cn(CCC3OCCO3)nn2)CCS(=O)(=O)N1Cc1ccc(-c2ccc(Cl)cc2)cc1 (stereo unspecified),–,31.6 µM (active)
COC(/C(=N/O)c1ccc(Cl)cc1)c1ccccc1 (stereo unspecified),-30% [at 57.5 µM],–
CC(C)(C)c1ccc(C(=O)N2CCCCCC2=O)cc1,–,1.78 µM (active)
Cc1ccc(O)c(CNCCNCc2cc(C)ccc2O)c1,–,14.1 µM (active)
O=C(N/N=C/c1ccccc1O)C1CCCC1,–,28.2 µM (active)
O=C(N/N=C/c1cc([N+](=O)[O-])ccc1O)c1ccc(COc2ccc3c(c2)CCC3)o1,–,3.55 µM (active)
O=C(N/N=C/c1ccc(O)cc1O)c1ccc(CN2C(=O)c3cccc4cccc2c34)cc1,–,2 µM (active)
O=C(CC1NCCc2ccccc21)Nc1ccc(Cl)cc1 (stereo unspecified),7.55%,–
CCOC(=O)COc1ccc(Br)cc1/C=C/c1[nH]c(=O)[nH]c(=O)c1[N+](=O)[O-],-23.6%,–
COC(=O)c1cc(=O)n(CCc2ccc(OC)c(OC)c2)c(=Nc2ccc(F)c(Cl)c2)s1,–,3.16 µM (active)
COc1ccccc1-c1cc(NC=O)c2ncc(-c3ccc(F)cc3)n2c1,–,22.4 µM (active)
C/C(=C\C(=O)c1ccc(Br)cc1)NNC(=O)c1ccc(O)cc1,–,14.1 µM (active)
CCn1c2ccccc2c2cc(NC(=O)COC(=O)c3ccccc3F)ccc21,–,2 µM (active)
O=C(CP(=O)(c1ccccc1)c1ccccc1)N/N=C/c1cc(Br)cc(Br)c1O,–,1.58 µM (active)
CCCCCCc1cc2cc(C(=O)Nc3ccccc3)c(=O)oc2cc1O,–,0.794 µM (active)
CCN(CC)S(=O)(=O)c1cc(NC(=O)C2CCN(c3ncnc4sc(C)c(C)c34)CC2)ccc1Cl,–,3.55 µM (active)
COc1ccccc1C(=O)NNC1=C(C(=O)C(F)(F)F)CCC1,–,1.58 µM (active)
O=C(CSC1=NNC(c2ccccn2)S1)Nc1ccc(C(F)(F)F)cc1 (stereo unspecified),–,28.2 µM (active)
ClC(Cl)(Cl)c1nc2ccccc2n2nncc12,–,2.82 µM (active)
CCCCCCn1c2c(c(=N)c3c1CCC3)CCC2,–,3.98 µM (active)
CCN(CC)S(=O)(=O)c1cccc(C(=O)N/N=C(\C)c2ccc(O)cc2O)c1,–,3.16 µM (active)
COc1cc2ccnc(Cc3cccc(OC)c3OC)c2cc1OC,–,1 µM (active)
